tim23-1 inh: growth inhibitors of tim23-1 mutant yeast, primary screen, luminescence, uHTS. hit rate 1.3% among 330,000. S. cerevisiae tim23-1 growth, BacTiter-Glo luminescence, 24 h. AID 463212, 2010. inhibition, % at 20 µM;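 active = growth inhibition of the mutant yeast at or above 50%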;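 also: temperature-sensitive mutant grown at 25 °C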
Rce1 inhib: yeast Rce1p protease inhibitors, primary screen, biochemical, fluorescence, cell-free homogeneous | yeast membranes, quenched prenylated peptide cleavage fluorescence | hit rate 0.27% among 290,000 | calls only;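 active = fall in fluorescence gain of 50% or more versus controls, with final raw signal at or below 3038400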
Target sequence (Q03530 whole entry, looked up): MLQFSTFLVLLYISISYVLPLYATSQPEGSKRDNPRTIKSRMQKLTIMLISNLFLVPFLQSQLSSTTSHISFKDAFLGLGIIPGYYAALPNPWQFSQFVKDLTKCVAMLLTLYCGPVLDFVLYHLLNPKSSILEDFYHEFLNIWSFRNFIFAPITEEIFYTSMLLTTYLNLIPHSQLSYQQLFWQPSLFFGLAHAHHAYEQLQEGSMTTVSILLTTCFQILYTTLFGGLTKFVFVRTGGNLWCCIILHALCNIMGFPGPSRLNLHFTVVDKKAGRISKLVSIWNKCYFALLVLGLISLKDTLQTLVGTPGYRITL
PfHsp90 set2: growth inhibition of PfHsp90-expressing yeast, primary screen, antimalarial PfHsp90 inhibitor project, S. cerevisiae, BacTiter-Glo luminescence, single point, set 2; AID 504621, 2011; inhibition, % at 9.4 µM; BacTiter-Glo ATP, 48 h; yeast lacking PDR1 and PDR3 efflux regulators; hit rate 0.32% among 310,000;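 active = every replicate shows inhibition above about 80%, whatever the replicate mean, limit read from the data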
TIM10 inh: growth inhibitors of isogenic TIM10 control yeast, primary screen, counter-screen for tim10-1 yeast inhibitor project, luminescence, uHTS. S. cerevisiae TIM10 strain growth, BacTiter-Glo luminescence, 24 h. inhibition, % at 10 µM. hit rate 1.4% among 330,000. AID 463195, 2010;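 active = inhibition of 40% or more at the single tested concentration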;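 also: wild-type TIM10 isogenic control strain grown at permissive 25 °C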
tim10-1 inh: growth inhibitors of tim10-1 mutant yeast, primary screen, luminescence, uHTS; AID 463190, 2010; inhibition, % at 20 µM; hit rate 2.2% among 330,000; S. cerevisiae tim10-1 ts strain growth, BacTiter-Glo, 24 h;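 active = inhibition of at least 40%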;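 also: mutant grown at 25 °C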
TIM10 conf: growth inhibitors of wild-type TIM10 yeast, confirmation, counter-screen for tim10-1 synthetic lethality project, single concentration, luminescence, S. cerevisiae | S. cerevisiae tim10 strain growth, BacTiter-Glo luminescence, 24 h | inhibition, % at 10 µM | hit rate 63% among 4,600 | shares compounds with TIM10 inh;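 active = inhibition of yeast growth at or above a set limit in either of two replicates at 10 µM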; also: this counterscreen used the strain with wild-type TIM10
Each line names hits and unclear results; the compound was inactive in the other large screens (follow-up assays come after a bar, where shown). This is a sample that favours compounds with a hit; in the whole collection about 3.7% have one here.

CC(=O)N1c2ccc(S(=O)(=O)N3CCC(C(=O)Nc4ccc(C)cn4)CC3)cc2CC1C (stereo not given)	none
COc1cc(/C=N/NC(=O)COc2ccccc2C)ccc1OC(=O)c1cccs1	TIM10 inh 43 | TIM10 conf 41
O=C(Nc1c(-c2ccccc2)nc2ccccn12)c1ccco1	none
Cc1ccc(O)c(C2=NOC(O)(C(F)(F)F)C2)c1 (stereo not given)	none
O=C(N/N=C/c1ccccn1)c1cc(-c2ccc(Cl)cc2)nc2ccccc12	PfHsp90 set2 99, TIM10 inh 47 | TIM10 conf 50
CCOC(=O)C1=C(c2ccccc2)NC(=O)NC1c1cccc(OC)c1OC (stereo not given)	none
COc1ccc(N2CC(C(=O)Nc3cccc(C)n3)CC2=O)cc1 (stereo not given)	none (no result: Rce1 inhib)
CC(C)(C)C1CCC(CN2C(Nc3ccccc3)=NC[C@@H]2Cc2ccccc2)CC1 (stereo not given in full)	TIM10 inh 49 (no result: Rce1 inhib) | TIM10 conf 53
CCC(CO)NC1=CC(=O)CCC1 (stereo not given)	none
Oc1c(Cl)cc(Cl)cc1Sc1cc(Cl)cc(Cl)c1O	TIM10 inh 45 (no result: PfHsp90 set2) | TIM10 conf 39
O=C(NCCN1CCOCC1)N1c2ccccc2Sc2ccccc21	none
CCOC(=O)C1CCN(S(=O)(=O)c2ccc3c(c2)CC(C)N3C(=O)C2CC2)CC1 (stereo not given)	TIM10 inh 40 | TIM10 conf 49
Cc1nnc(SCC(=O)NC2CC2)n1-c1ccccc1	none
O=C(NCc1ccco1)/C(=C\C=C\c1ccccc1)NC(=O)c1ccccc1Br	none
O=C(O)c1cc2ccccc2c(N=Nc2cccnc2)c1O	none
O=C1c2ccccc2C(=O)c2cc(N3CCCCC3)ccc21	none (no result: tim23-1 inh, Rce1 inhib, TIM10 inh, tim10-1 inh)
O=C(c1cc(Cl)ccc1[N+](=O)[O-])n1cnc2ccccc21	TIM10 inh 41 | TIM10 conf inactive
CCOC(=O)COn1c(=O)c(-c2cccs2)[n+]([O-])c2ccccc21	TIM10 inh 42 | TIM10 conf inactive
Cc1ccc(C)c(Oc2coc3cc(OC(=O)c4cccs4)ccc3c2=O)c1	TIM10 inh 40 | TIM10 conf inactive
O=C(Nc1ccc2nc(-c3cccs3)[nH]c2c1)c1cccs1	TIM10 inh 52 | TIM10 conf 33
O=C(O)C1Sc2[nH]c(=O)sc2C2c3cc(Br)ccc3OC(=O)C12 (stereo not given)	TIM10 inh 44 | TIM10 conf 33
CCOC(=O)c1ccc(S(=O)(=O)n2c(CN3CCCCC3)nc3ccccc32)cc1	TIM10 inh 50 | TIM10 conf inactive
Cc1csc(Nc2nc(N)c(C(=O)Nc3ccccc3)o2)n1	TIM10 inh 43 | TIM10 conf inactive
CCOc1ccccc1N=c1oc2cc(O)ccc2cc1C(=O)NCC1CCCO1 (stereo not given)	none (no result: Rce1 inhib)
Cc1cc(OCC(=O)Nc2ccc(S(=O)(=O)N3CCN(C)CC3)cc2)ccc1Br	none
CN1CCN(CCCNC(=O)c2ccc(/C=C3\Sc4ccccc4N(Cc4ccc(F)cc4)C3=O)cc2)CC1	none (no result: tim23-1 inh, TIM10 inh, tim10-1 inh)
COc1ccc2oc(=O)c(-c3csc(Nc4ccc(O)cc4)n3)cc2c1	TIM10 inh 41 | TIM10 conf inactive
CN(c1cccc(NC(=O)CN(c2cccc(Cl)c2)S(=O)(=O)c2ccc(Cl)cc2)c1)S(C)(=O)=O	none
O=C(N/N=C/c1ccc(O)c(O)c1)NC12CC3CC(CC(C3)C1)C2	none
O=C1CC(c2cccc(Cl)c2)CC(O)=C1C=Nc1cccc(Cl)c1 (stereo not given)	TIM10 inh 79 | TIM10 conf 80
COc1ccc(Cl)cc1NC(=O)CN(C)C(=O)c1cc2c(s1)CCC(C)C2 (stereo not given)	none
S=C(NCc1cccs1)Nc1cccc2ccccc12	none
COc1ccc(OC)c(-n2c(SCC(N)=O)nnc2-c2c[nH]c3ccccc23)c1	TIM10 inh 98 | TIM10 conf inactive
O=C(Nc1ccccc1)C1=C[C@@H](C2CC2)C[C@@H](OCCCCO)O1	none
COCCN1C(=O)C(=O)/C(=C(/O)c2ccc(S(=O)(=O)N3CCCCC3)cc2)C1c1ccc(OC)cc1 (stereo not given)	TIM10 inh 90 | TIM10 conf inactive
Cc1cc(C)nc(SCc2ccc(C(=O)N/N=C3\CC(C)CC(C)(C)C3)cc2)n1 (stereo not given)	TIM10 inh 40 | TIM10 conf inactive
Cc1ccc(NC(=O)c2cccc(OC(F)F)c2)c(OC(F)F)c1	none
Cc1cc(C)cc(Oc2coc3cc(OC(=O)c4cccnc4)ccc3c2=O)c1	none
COc1ccc(/C=C2\CCCC3C2=NN(C(=O)CSc2n[nH]c(N)n2)C3c2ccc(OC)cc2)cc1 (stereo not given)	none
C=CCN1C(=O)c2ccc(C(=O)N(C)CC(=O)Nc3ccccc3C(F)(F)F)cc2C1=O	none
O=C(Nc1cccc(NC(=O)c2cccs2)c1)c1ccc([N+](=O)[O-])o1	TIM10 inh 56 | TIM10 conf 62
CCN1C(=O)C(CC(=O)Nc2ccc(OC)cc2)N(Cc2ccc(OC)c(OC)c2)C1=S (stereo not given)	none (no result: PfHsp90 set2)
CCOC(=O)c1sc2ncnc(Nc3cccc(C(=O)O)c3)c2c1C	none (no result: Rce1 inhib)
N#Cc1ccccc1S(=O)(=O)N1CCN(C(=O)C2CCCC2)CC1	none
CCOC(=O)c1cnc2c(OC)cccc2c1N1CCN(c2ccccc2OC)CC1	TIM10 inh 42 | TIM10 conf inactive
CC(C)(C)NC(=O)Cn1cc(C#N)c2cc(Br)ccc21	none (no result: PfHsp90 set2)
O=C(Nc1nccs1)c1ccc(-c2ccccc2Cl)o1	TIM10 inh 47 (no result: Rce1 inhib) | TIM10 conf inactive
O=C(CCC(=O)N1CCOc2ccccc21)NCCN1CCOCC1	none
COCCCn1cc(C(=O)c2ccccc2OCC(=O)Nc2cccc(F)c2)cc(C#N)c1=O	none
COc1ccccc1N1CC(C)(C)C(=O)N(C(=O)c2ccc(C)cc2)C1=S	TIM10 inh 43 | TIM10 conf 45
Cc1c2c(nc3ccccc13)CC(C)(C)CC2=O	none
CCCC(C(=O)c1ccccc1)n1cncn1 (stereo not given)	none
CCCCCn1c(CCNC(=O)c2cccs2)nc2ccccc21	TIM10 inh 41 | TIM10 conf inactive
Cc1noc(C(=O)Nc2ccc3c(c2)OCO3)c1Cl	TIM10 inh 97 | TIM10 conf inactive
O=C(Nc1ccc(Cc2ccncc2)cc1)c1cccs1	TIM10 inh 41 | TIM10 conf inactive
O=C(Nc1nc2ccccc2[nH]1)c1ccc(F)cc1	none (no result: PfHsp90 set2)
CC1CC(C)(C)NC(=S)N1CC(=O)NCc1ccc2c(c1)OCO2 (stereo not given)	none (no result: PfHsp90 set2)
